# PubChem BioAssay (EPA / NIEHS)
# More than one record can exist for a structure, and the calls need not agree. Activity calls are given as the source filed them. The calls were made as follows: active = hit-call score of the fitted dose curve at least 0.9, where 1 is the maximum; inactive = score below 0.9.
# Tests used:
# [1] = ATG_E_Box_CIS: Attagene CIS-FACTORIAL HepG2 Assay for human Enhancer Box (E-box) (AID 2282936); settings: HepG2 E-box cis-reporter transcription, actives raise or lower the signal
# Method in brief: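 Cells: HepG2 (human liver), transient MRTU transfection. Exposure 24 h. RNA → oligo(dT) RT → PCR → 6-FAM label → HpaI → CE. Activity fitted both directions relative to DMSO.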
# [2] = ATG_M_61_CIS: Attagene CIS-FACTORIAL HepG2 Assay for M61 Transcription Factor (Internal Marker) (AID 2282937); settings: HepG2 Attagene CIS-FACTORIAL M61 internal marker reporter; actives raise or lower the signal
# Method in brief: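 HepG2 cells transiently transfected with multiplexed cis-promoter reporter units reporting endogenous transcription factor activity, measured 24 h after dosing. Reporter mRNA quantified by RT-PCR and capillary electrophoresis; bidirectional fit against DMSO baseline.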
# [3] = ATG_EGR_CIS: Attagene CIS-FACTORIAL HepG2 Assay for human Early Growth Response 1 (EGR1) (AID 2282938); settings: HepG2 Attagene CIS-FACTORIAL EGR reporter mRNA; actives raise or lower the signal
# Method in brief: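 HepG2 cells transiently transfected with cis-element-driven multiplexed reporter units, dosed for 24 h. EGR1-element reporter mRNA quantified by RT-PCR, 6-FAM labelling, HpaI digestion and capillary electrophoresis; bidirectional fit versus DMSO.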
# [4] = ATG_M_19_CIS: Attagene CIS-FACTORIAL HepG2 Assay for M19 Transcription Factor (Internal Marker) (AID 2282939); settings: HepG2 Attagene CIS-FACTORIAL M19 internal marker reporter; actives raise or lower the signal
# Method in brief: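 Internal marker readout, fitted in both directions against DMSO, from HepG2 cells carrying transfected cis-element reporter constructs; RT-PCR and capillary electrophoresis of reporter mRNA after 24 h exposure.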
# [5] = ATG_ERE_CIS: Attagene CIS-FACTORIAL HepG2 Assay for Estrogen Response Element (ERE) (AID 2282940); settings: HepG2 ERE cis-reporter, Attagene RNA transcript; actives raise or lower the signal
# Method in brief: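 After 24 h compound treatment, RNA from transfected HepG2 cells was reverse-transcribed, reporter cDNA PCR-amplified, FAM-labelled, HpaI-cut and resolved by capillary electrophoresis. ERE-driven cis reporter transcripts reflect endogenous factors; gain or loss scored against DMSO.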
# [6] = ATG_Ets_CIS: Attagene CIS-FACTORIAL HepG2 Assay for human Erythroblast Transformation Specific (ETS) (AID 2282941); settings: HepG2 ETS cis-reporter transcription, actives raise or lower the signal
# Method in brief: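 HepG2 cells transfected with multiple cis-regulated reporter units measuring endogenous ETS-driven transcription, 24 h after dosing. Reporter mRNA quantified by RT-PCR with capillary electrophoresis; bidirectional fit relative to DMSO.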
# [7] = molecular target: Hepatocyte nuclear factor 3-beta (Homo sapiens) (UniProt Q9Y261); assay: ATG_FoxA2_CIS: Attagene CIS-FACTORIAL HepG2 Assay for human Forkhead box A2 (FOXA2) (AID 2282942); settings: HepG2 cis-reporter transcription factor activity, 24 h; actives raise or lower the signal
# Chain of Hepatocyte nuclear factor 3-beta (Homo sapiens) (Q9Y261 whole entry, looked up): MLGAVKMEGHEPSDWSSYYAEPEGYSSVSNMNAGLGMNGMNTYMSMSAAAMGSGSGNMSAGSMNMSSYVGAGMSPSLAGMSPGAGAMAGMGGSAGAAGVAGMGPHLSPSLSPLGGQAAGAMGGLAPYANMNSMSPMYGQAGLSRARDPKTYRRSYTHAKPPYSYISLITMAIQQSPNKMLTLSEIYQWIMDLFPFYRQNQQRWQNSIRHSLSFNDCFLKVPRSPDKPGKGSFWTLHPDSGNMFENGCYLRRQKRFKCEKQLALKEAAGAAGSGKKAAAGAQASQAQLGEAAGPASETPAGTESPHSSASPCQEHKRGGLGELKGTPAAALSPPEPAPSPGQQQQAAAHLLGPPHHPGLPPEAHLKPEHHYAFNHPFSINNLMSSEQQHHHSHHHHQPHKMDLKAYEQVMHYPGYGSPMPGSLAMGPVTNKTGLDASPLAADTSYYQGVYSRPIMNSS
# Method in brief: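 HepG2 transiently transfected with a multiplexed cis-promoter reporter library read endogenous FOXA2 activity. After 24 h compound exposure, reporter mRNA was quantified by RT-PCR, HpaI digestion and capillary electrophoresis. Bidirectional fit against DMSO.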
# [8] = ATG_FoxO_CIS: Attagene CIS-FACTORIAL HepG2 Assay for human Forkhead box O (FoxO) (AID 2282943); settings: HepG2 Attagene cis-reporter, FoxO element, mRNA; actives raise or lower the signal
# Method in brief: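 Human hepatoma HepG2 cells carry transiently introduced reporter transcription units controlled by cis promoter elements. Chemical treatment lasted 24 h, and mRNA signal was compared with DMSO.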
# [9] = ATG_GATA_CIS: Attagene CIS-FACTORIAL HepG2 Assay for human GATA Binding Protein (AID 2282944); settings: HepG2 GATA cis-element reporter, Attagene multiplex mRNA; actives raise or lower the signal
# Method in brief: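 Reporter transcripts from a GATA cis-regulated unit, among multiplexed reporters in transfected HepG2 cells, were measured by RT-PCR with capillary electrophoresis after 24 h dosing. Induction or loss scored relative to DMSO.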
# [10] = ATG_GLI_CIS: Attagene CIS-FACTORIAL HepG2 Assay for human Zinc Finger Protein GLI1 (AID 2282945); settings: HepG2, Attagene cis-factorial reporter mRNA, GLI element; actives raise or lower the signal
# Method in brief: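 Bidirectional curve fits relative to DMSO, using reporter mRNA levels from RT-PCR plus capillary electrophoresis. Cells were HepG2 transiently carrying cis-regulated reporter constructs, harvested 24 h after dosing.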
# [11] = ATG_GRE_CIS: Attagene CIS-FACTORIAL HepG2 Assay for human Glucocorticoid Response Elements (GRE) (AID 2282947); settings: HepG2 GRE cis-reporter, Attagene multiplex mRNA; actives raise or lower the signal
# Method in brief: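 Transient MRTU transfection of human HepG2 liver cells; cis-regulated reporters report endogenous factors. 24 h dosing → RNA isolation → RT-PCR → 6-FAM primer extension → HpaI cut → CE fragment analysis. Bidirectional fit, DMSO negative control.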
# [12] = ATG_ISRE_CIS: Attagene CIS-FACTORIAL HepG2 Assay for human Interferon Regulatory Factor 1 (IRF1) binding to an Interferon-Stimulated Response Element (ISRE) (AID 2282948); settings: HepG2 ISRE cis-reporter (Attagene), mRNA transcription readout; actives raise or lower the signal
# Method in brief: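 Transiently transfected HepG2 cells carrying cis-element reporter units, dosed 24 hours. Reporter mRNA quantified by RT-PCR, fluorescent primer extension, HpaI digestion and capillary electrophoresis. Bidirectional fitting relative to DMSO.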
# [13] = ATG_M_32_CIS: Attagene CIS-FACTORIAL HepG2 Assay for M32 Transcription Factor (Internal Marker) (AID 2282949); settings: HepG2 Attagene cis-factorial M32 reporter, mRNA; actives raise or lower the signal;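 also: background control marker of the multiplexed CIS panel rather than a real target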
# Method in brief: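 HepG2 cells transiently transfected with multiplexed cis-regulated reporter units, dosed 24 h. Reporter mRNA quantified by RT-PCR, 6-FAM labelling, HpaI digestion and capillary electrophoresis; bidirectional fit vs DMSO.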
# [14] = ATG_M_06_CIS: Attagene CIS-FACTORIAL HepG2 Assay for M06 Transcription Factor (Internal Marker) (AID 2282950); settings: HepG2 Attagene CIS-FACTORIAL M06 internal marker reporter; actives raise or lower the signal
# Method in brief: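 Serves as a background control readout. Transfected HepG2 exposed to compounds for 24 h, then reporter transcripts quantified by fluorescent RT-PCR and capillary electrophoresis. Both directions fitted against DMSO baseline.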
# [15] = molecular target: Hypoxia-inducible factor 1-alpha (Homo sapiens) (UniProt Q16665); assay: ATG_HIF1a_CIS: Attagene CIS-FACTORIAL HepG2 Assay for human Hypoxia Inducible Factor 1 (HIF1A) (AID 2282951); settings: HepG2 Attagene cis-factorial HIF1a reporter transcription; actives raise or lower the signal
# Chain of Hypoxia-inducible factor 1-alpha (Homo sapiens) (Q16665 whole entry, looked up): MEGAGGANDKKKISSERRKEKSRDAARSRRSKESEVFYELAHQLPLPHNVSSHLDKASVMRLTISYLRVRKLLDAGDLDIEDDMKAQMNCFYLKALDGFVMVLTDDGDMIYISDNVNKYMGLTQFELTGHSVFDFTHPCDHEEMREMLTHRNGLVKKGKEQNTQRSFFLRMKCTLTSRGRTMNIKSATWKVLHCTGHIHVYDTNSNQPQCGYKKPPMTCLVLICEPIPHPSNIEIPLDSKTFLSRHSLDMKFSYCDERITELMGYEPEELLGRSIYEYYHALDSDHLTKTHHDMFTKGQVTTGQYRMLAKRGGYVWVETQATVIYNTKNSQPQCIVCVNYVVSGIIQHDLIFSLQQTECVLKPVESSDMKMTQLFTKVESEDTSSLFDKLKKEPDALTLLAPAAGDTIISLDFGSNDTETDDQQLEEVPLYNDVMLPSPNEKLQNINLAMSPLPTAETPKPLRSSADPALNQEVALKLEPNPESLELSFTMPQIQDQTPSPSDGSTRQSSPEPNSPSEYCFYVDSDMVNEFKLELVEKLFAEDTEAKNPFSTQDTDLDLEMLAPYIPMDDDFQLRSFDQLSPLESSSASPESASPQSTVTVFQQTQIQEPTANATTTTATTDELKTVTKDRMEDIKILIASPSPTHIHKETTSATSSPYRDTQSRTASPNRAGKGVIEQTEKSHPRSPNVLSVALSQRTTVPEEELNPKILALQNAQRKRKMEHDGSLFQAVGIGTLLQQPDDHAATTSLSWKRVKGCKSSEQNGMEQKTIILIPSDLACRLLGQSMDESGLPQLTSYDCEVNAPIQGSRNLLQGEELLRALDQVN
# Method in brief: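 HepG2 cells transiently transfected with multiple cis-regulated reporter transcription units measure endogenous transcription factor activity. After 24 h exposure, reporter mRNA is quantified by RT-PCR with 6-FAM labelling, HpaI digestion and capillary electrophoresis. Bidirectional fitting against DMSO.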
# [16] = molecular target: Hepatocyte nuclear factor 6 (Homo sapiens) (UniProt Q9UBC0); assay: ATG_HNF6_CIS: Attagene CIS-FACTORIAL HepG2 Assay for human Hepatocyte Nuclear Factor 6 (HNF6) (AID 2282952); settings: HepG2 Attagene cis-factorial HNF6 reporter transcription; actives raise or lower the signal
# Chain of Hepatocyte nuclear factor 6 (Homo sapiens) (Q9UBC0 whole entry, looked up): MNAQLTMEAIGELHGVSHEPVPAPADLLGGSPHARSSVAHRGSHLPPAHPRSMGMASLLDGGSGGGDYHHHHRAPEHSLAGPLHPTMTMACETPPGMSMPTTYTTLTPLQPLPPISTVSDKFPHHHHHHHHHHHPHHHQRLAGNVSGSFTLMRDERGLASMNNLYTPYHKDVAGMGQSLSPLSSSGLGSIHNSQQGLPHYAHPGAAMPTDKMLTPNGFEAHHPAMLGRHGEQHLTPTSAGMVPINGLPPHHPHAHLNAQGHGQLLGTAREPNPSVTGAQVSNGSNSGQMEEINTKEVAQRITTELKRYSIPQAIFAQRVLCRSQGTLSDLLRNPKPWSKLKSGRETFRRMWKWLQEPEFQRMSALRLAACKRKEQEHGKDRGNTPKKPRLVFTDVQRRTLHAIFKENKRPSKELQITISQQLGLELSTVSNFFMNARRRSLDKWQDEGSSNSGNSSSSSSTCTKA
# Method in brief: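 Multiplexed mRNA reporter assay in transfected HepG2; 24 h dosing; RT-PCR plus capillary electrophoresis fluorescence; DMSO-referenced bidirectional curve fitting.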
# [17] = molecular target: Heat shock factor protein 1 (Homo sapiens) (UniProt Q00613); assay: ATG_HSE_CIS: Attagene CIS-FACTORIAL HepG2 Assay for human Heat Shock Transcription Factor 1 (HSE) (AID 2282953); settings: HepG2 HSE cis-reporter, Attagene RNA transcription; actives raise or lower the signal
# Chain of Heat shock factor protein 1 (Homo sapiens) (Q00613 whole entry, looked up): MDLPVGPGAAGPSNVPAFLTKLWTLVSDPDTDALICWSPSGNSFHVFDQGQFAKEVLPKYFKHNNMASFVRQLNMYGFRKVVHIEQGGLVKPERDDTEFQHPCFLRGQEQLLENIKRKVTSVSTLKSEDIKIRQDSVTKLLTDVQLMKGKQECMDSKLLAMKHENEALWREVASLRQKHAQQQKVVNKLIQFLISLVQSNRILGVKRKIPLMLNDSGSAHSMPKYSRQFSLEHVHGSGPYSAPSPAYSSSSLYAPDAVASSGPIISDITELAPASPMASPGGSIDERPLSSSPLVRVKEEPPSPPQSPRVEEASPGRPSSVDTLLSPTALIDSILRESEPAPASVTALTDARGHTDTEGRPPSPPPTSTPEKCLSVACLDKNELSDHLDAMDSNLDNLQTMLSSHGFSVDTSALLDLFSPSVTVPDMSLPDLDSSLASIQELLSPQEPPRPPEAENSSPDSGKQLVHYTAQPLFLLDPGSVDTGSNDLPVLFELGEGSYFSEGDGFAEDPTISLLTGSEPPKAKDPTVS
# Method in brief: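 Endogenous transcription factor activity in transiently transfected HepG2, read as reporter mRNA by RT-PCR with fluorescent capillary electrophoresis after 24 h. Gain or loss of signal fitted versus DMSO baseline.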
# [18] = ATG_MRE_CIS: Attagene CIS-FACTORIAL HepG2 Assay for human Metal Responsive Element (MRE) (AID 2282954); settings: HepG2 MRE cis-reporter transcription, Attagene multiplex; actives raise or lower the signal
# Method in brief: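 Transient MRTU transfection of HepG2 (FuGene 6); 24 h dosing; total RNA → oligo(dT) RT, PCR, 6-FAM primer extension, HpaI cut, CE. Bidirectional fit vs DMSO.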
# [19] = ATG_PBREM_CIS: Attagene CIS-FACTORIAL HepG2 Assay for human Phenobarbital-responsive Enhancer Module (PBREM) (AID 2282955); settings: HepG2 PBREM cis-reporter, Attagene multiplexed transcription; actives raise or lower the signal
# Method in brief: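 HepG2 cells transiently transfected with multiple cis-regulated reporter units measure endogenous transcription factor activity; 24 h compound exposure. Reporter mRNA quantified by RT-PCR, fluorescent labelling, HpaI digestion and capillary electrophoresis; bidirectional fit versus DMSO.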
# [20] = molecular target: Paired box protein Pax-6 (Homo sapiens) (UniProt P26367); assay: ATG_Pax6_CIS: Attagene CIS-FACTORIAL HepG2 Assay for human Paired Box 6 (PAX6) (AID 2282956); settings: HepG2 CIS-FACTORIAL PAX6 reporter transcription, RNA readout; actives raise or lower the signal
# Chain of Paired box protein Pax-6 (Homo sapiens) (P26367 whole entry, looked up): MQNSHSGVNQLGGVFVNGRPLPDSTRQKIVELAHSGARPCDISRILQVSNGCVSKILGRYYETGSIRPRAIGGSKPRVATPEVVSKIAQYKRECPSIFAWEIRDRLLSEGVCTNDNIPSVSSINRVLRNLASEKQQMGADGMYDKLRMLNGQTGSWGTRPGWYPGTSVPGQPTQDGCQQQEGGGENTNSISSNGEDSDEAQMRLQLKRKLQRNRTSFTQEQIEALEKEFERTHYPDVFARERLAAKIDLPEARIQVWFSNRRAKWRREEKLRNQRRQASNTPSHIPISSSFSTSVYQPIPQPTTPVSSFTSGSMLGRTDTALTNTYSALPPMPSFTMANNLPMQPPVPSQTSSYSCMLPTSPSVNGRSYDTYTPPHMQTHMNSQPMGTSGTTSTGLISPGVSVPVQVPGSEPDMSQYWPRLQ
# Method in brief: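 HepG2 cells transiently transfected with cis-promoter-driven multiplexed reporter units sensing endogenous transcription factor activity; 24 h chemical exposure. Reporter mRNA quantified by RT-PCR, 6-FAM labelling, HpaI digestion and capillary electrophoresis; bidirectional fit versus DMSO baseline.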
compound,measurement,setting,value
ClC1=C(Cl)[C@]2(Cl)[C@@H]3[C@@H](Cl)[C@H]4O[C@H]4[C@@H]3C1(Cl)C2(Cl)Cl,AC50,[1],53 µM (active)
same,outcome,[2],inactive
same,AC50,[3],54.9 µM (active)
same,AC50,[4],179 µM (active)
same,outcome,[5],inactive
same,outcome,[6],inactive
same,outcome,[7],inactive
same,outcome,[8],inactive
same,AC50,[9],162 µM (active)
same,outcome,[10],inactive
same,outcome,[11],inactive
same,AC50,[12],57.6 µM (active)
same,outcome,[13],inactive
same,outcome,[14],inactive
same,outcome,[15],inactive
same,outcome,[16],inactive
same,AC50,[17],85.5 µM (active)
same,AC50,[18],100 µM (active)
same,outcome,[19],inactive
same,outcome,[20],inactive
CCCCCCCCCc1ccc(O)cc1,AC50,[1],63.2 µM (active)
same,outcome,[1],inactive
same,outcome,[3],inactive
same,outcome,[4],inactive
same,outcome,[6],inactive
same,outcome,[7],inactive
same,outcome,[8],inactive
same,AC50,[9],49.7 µM (active)
same,outcome,[9],inactive
same,AC50,[10],184 µM (active)
same,outcome,[10],inactive
same,outcome,[12],inactive
same,AC50,[13],166 µM (active)
same,outcome,[13],inactive
same,outcome,[14],inactive
same,AC50,[15],178 µM (active)
same,outcome,[15],inactive
same,AC50,[16],145 µM (active)
same,outcome,[16],inactive
same,outcome,[17],inactive
same,AC50,[18],17.5 µM (active)
same,outcome,[18],inactive
same,outcome,[19],inactive
same,outcome,[20],inactive
O=C(O)C(F)(F)C(F)(F)C(F)(F)C(F)(F)C(F)(F)F,outcome,[1],inactive
same,outcome,[2],inactive
same,outcome,[3],inactive
same,outcome,[4],inactive
same,outcome,[5],inactive
same,outcome,[6],inactive
same,outcome,[7],inactive
same,outcome,[8],inactive
same,outcome,[9],inactive
same,outcome,[10],inactive
same,outcome,[11],inactive
same,outcome,[12],inactive
same,outcome,[13],inactive
same,outcome,[14],inactive
same,AC50,[15],5.86 µM (active)
same,outcome,[15],inactive
same,outcome,[16],inactive
same,outcome,[17],inactive
same,outcome,[18],inactive
same,outcome,[19],inactive
same,outcome,[20],inactive
C[C@]12CCC(=O)C=C1CC[C@@H]1[C@@H]2CC[C@]2(C)C(=O)CC[C@@H]12,outcome,[1],inactive
same,outcome,[2],inactive
same,outcome,[3],inactive
same,outcome,[4],inactive
same,outcome,[6],inactive
same,outcome,[7],inactive
same,outcome,[8],inactive
same,outcome,[9],inactive
same,outcome,[10],inactive
same,outcome,[12],inactive
same,outcome,[13],inactive
same,outcome,[14],inactive
same,outcome,[16],inactive
same,outcome,[17],inactive
same,outcome,[18],inactive
same,outcome,[19],inactive
same,outcome,[20],inactive
CCOCCOC(C)=O,outcome,[1],inactive
same,outcome,[2],inactive
same,outcome,[3],inactive
same,outcome,[4],inactive
same,outcome,[5],inactive
same,outcome,[6],inactive
same,outcome,[7],inactive
same,outcome,[8],inactive
same,outcome,[9],inactive
same,outcome,[10],inactive
same,outcome,[11],inactive
same,outcome,[12],inactive
same,outcome,[13],inactive
same,outcome,[14],inactive
same,outcome,[15],inactive
same,outcome,[16],inactive
same,outcome,[17],inactive
same,outcome,[18],inactive
same,outcome,[20],inactive
